In PubChem BioAssay (Tox21):
Inconclusive results are not listed. Calls of active or inactive are those of the source. Unless noted, the call rests on the fitted dose curve; in most records, active means well fitted curve in the direction sought with a large enough effect in the repeat runs; inconclusive means weak or mixed curves; inactive means no such curve, though single readings can be large; an effect the other way counts as inactive or inconclusive.

Key:
[1] = qHTS assay to identify small molecule agonists of the peroxisome proliferator-activated receptor delta (PPARd) signaling pathway - cell viability counter screen (AID 743211); further: nearly all actives have a fitted effect of over 55% in size
Method in brief: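 Tox21 library compounds, delivered in DMSO, were incubated 17 h with PPARd-bla HEK293H cells; cytotoxicity was taken from CellTiter-Glo luminescence read 30 min after reagent addition.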

[2] = molecular target: Peroxisome proliferator-activated receptor delta (Homo sapiens) (UniProt Q03181); test: qHTS assay to identify small molecule agonists of the peroxisome proliferator-activated receptor delta (PPARd) signaling pathway (AID 743212; calls by dose curve)
Chain of Peroxisome proliferator-activated receptor delta (Homo sapiens) (Q03181 whole entry, looked up): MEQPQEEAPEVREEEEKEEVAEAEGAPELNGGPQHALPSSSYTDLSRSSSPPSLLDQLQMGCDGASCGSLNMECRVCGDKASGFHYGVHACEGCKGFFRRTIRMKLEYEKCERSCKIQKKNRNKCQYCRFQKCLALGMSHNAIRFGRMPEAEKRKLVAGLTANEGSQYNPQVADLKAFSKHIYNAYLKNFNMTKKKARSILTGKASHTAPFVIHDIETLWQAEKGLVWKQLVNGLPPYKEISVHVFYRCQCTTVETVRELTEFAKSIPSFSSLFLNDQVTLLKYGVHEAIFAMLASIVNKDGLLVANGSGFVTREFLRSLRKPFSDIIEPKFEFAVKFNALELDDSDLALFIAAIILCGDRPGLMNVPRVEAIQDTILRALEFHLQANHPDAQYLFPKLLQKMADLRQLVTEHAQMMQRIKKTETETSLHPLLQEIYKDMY
Method in brief: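 HEK293H UAS-bla reporter cells, human PPARd system; compounds delivered in DMSO after 5 h plating, then at 37 C. Beta-lactamase FRET read, 2 h RT substrate step.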

[3] = qHTS assay to identify small molecule antagonists of the peroxisome proliferator-activated receptor delta (PPARd) signaling pathway - cell viability counter screen (AID 743213); further: nearly all actives have a fitted effect of over 50% in size
Method in brief: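 PPARd-bla HEK293H cells were treated with compounds plus agonist L165041 (300 nM final) for 17 h at 37 C. Viability was then read in the same wells by CellTiter-Glo luminescence after 30 min at room temperature.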

[4] = molecular target: Peroxisome proliferator-activated receptor delta (Homo sapiens) (UniProt Q03181); test: qHTS assay to identify small molecule antagonists of the peroxisome proliferator-activated receptor delta (PPARd) signaling pathway (AID 743215; active means well fitted inhibition curve with a large enough effect in the signal ratio in the repeat runs, not every such curve was filed as active; the % refers to the signal ratio;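 further: cells stimulated with agonist L165041 at 300 nM final during compound exposure; series mostly up to about 62 µM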)
Method in brief: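 Inhibition of L165041-driven (300 nM final) PPARd signaling is scored in HEK293H UAS-bla cells. Exposure lasts 17 h at 37 C; beta-lactamase activity is then read by FRET substrate fluorescence after 2 h at room temperature.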

[5] = qHTS assay to identify small molecule antagonists of the farnesoid-X-receptor (FXR) signaling pathway - cell viability counter screen (AID 743221; active means well fitted cell-killing curve with a large enough effect in the repeat runs, not every such curve was filed as active; further: nearly all actives have a fitted effect of over 50% in size)
Method in brief: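 Cytotoxicity is taken from ATP luminescence (CellTiter-Glo, 30 min, room temperature) in FXR-bla HEK 293T cells previously incubated 16 h at 37 C with compound and chenodeoxycholic acid at 50 uM final.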

[6] = qHTS assay to identify small molecule agonists of the vitamin D receptor (VDR) signaling pathway - cell viability counter screen (AID 743224); further: series mostly up to about 63 µM; nearly all actives have a fitted effect of over 50% in size
Method in brief: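 Viability is measured in the same wells as the VDR-bla reporter assay: after 16 h compound treatment and 2 h substrate loading, CellTiter-Glo is added and luminescence read 30 min later.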

[7] = qHTS assay to identify small molecule antagonists of the vitamin D receptor (VDR) signaling pathway - cell viability counter screen (AID 743225); further: nearly all actives have a fitted effect of over 50% in size
Method in brief: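 Same-well multiplex: following 16 h treatment of HEK 293T cells carrying a UAS-driven beta-lactamase reporter with compound and agonist (3 nM final), and a 2 h FRET substrate step, CellTiter-Glo was added and luminescence read after 30 min.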

[8] = qHTS assay to identify small molecule agonists of the NFkB signaling pathway (AID 1159509; active means well fitted curve in the direction sought with a large enough effect in the signal ratio in the repeat runs, not every such curve was filed as active; the % refers to the signal ratio; further: series mostly up to about 61 µM)
Method in brief: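 NFkB-bla ME-180 cells with a beta-lactamase reporter under an NF-kB response element were plated overnight, treated with compounds in DMSO for 5 hr at 37 C, then loaded with FRET substrate for 1.5 hr at room temperature.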

[9] = qHTS assay to identify small molecule agonists of the NFkB signaling pathway - cell viability counter screen (AID 1159515; calls by dose curve; further: series mostly up to about 61 µM; nearly all actives have a fitted effect of over 55% in size)
Method in brief: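 Multiplexed viability readout: after the 5 hr compound exposure and 1.5 hr FRET substrate step, CellTiter-Glo reagent went into the same NFkB-bla ME-180 wells; ATP luminescence was measured after 30 min at room temperature.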

[10] = qHTS assay to identify small molecule agonists of the endoplasmic reticulum stress response signaling pathway (AID 1159516; active means well fitted activation curve with a large enough effect in the signal ratio in the repeat runs, not every such curve was filed as active; the % refers to the signal ratio)
Method in brief: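 Tox21 10K library screened in quantitative HTS format on ESRE-bla HeLa cells, a beta-lactamase reporter under ER stress response element control; 5 hr treatment, FRET read.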

[11] = qHTS assay to identify small molecule agonists of the endoplasmic reticulum stress response signaling pathway - cell viability counter screen (AID 1159517; calls by dose curve)
Method in brief: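 Cells, HeLa ESRE-bla; density, 1,500/well; dosing, 5 hr at 37 C, 5% CO2; readout, CellTiter-Glo luminescence after 30 min RT.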

[12] = qHTS assay to identify small molecule antagonists of the retinoid-related orphan receptor gamma (ROR-gamma) signaling pathway - cell viability counter screen (AID 1159520); further: nearly all actives have a fitted effect of over 50% in size
Method in brief: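 Cytotoxicity was read from cellular ATP (CellTiter-Glo luminescence) after 16 hr at 37 C with 1 uM doxycycline induction. The inducer was added 2 hr after compound transfer to Tet-on ROR gamma CHO cells.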

[13] = molecular target: Nuclear receptor ROR-gamma (Homo sapiens) (UniProt P51449); test: qHTS assay to identify small molecule antagonists of the retinoid-related orphan receptor gamma (ROR-gamma) signaling pathway (AID 1159521)
Method in brief: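 Inducible-expression reporter assay: doxycycline (1 uM final) switched on RORγ in CHO cells bearing a ROR response element-luciferase construct, with test compounds present from 2 h beforehand. Decreased luminescence after 16 h defined antagonist activity.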

[14] = qHTS assay to identify small molecule agonists of the AP-1 signaling pathway - cell viability counter screen (AID 1159525; calls by dose curve; further: nearly all actives have a fitted effect of over 55% in size)
Method in brief: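 Luminescent ATP readout (Cell Titer Glo, 30 min RT), normalised to DMSO and tetra n-octyl ammonium bromide controls. Cells were ME-180 AP-1-bla in 0.5% dialyzed FBS Opti-MEM, with a 5 h, 37 °C compound exposure.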

[15] = qHTS assay to identify small molecule agonists of the AP-1 signaling pathway (AID 1159526; calls by dose curve)
[16] = qHTS assay to identify small molecule agonists of the farnesoid-X-receptor (FXR) signaling pathway - cell viability counter screen (AID 743218); further: nearly all actives have a fitted effect of over 45% in size
Method in brief: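 Cytotoxicity counter-screen run in parallel, same wells: FXR-UAS-bla HEK 293T cells dosed 16 h at 37 C, viability read by CellTiter-Glo luminescence after 30 min at room temperature.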

[17] = molecular target: Bile acid receptor (Homo sapiens) (UniProt Q96RI1); test: qHTS assay to identify small molecule agonists of the farnesoid-X-receptor (FXR) signaling pathway (AID 743220; active means well fitted activation curve with a large enough effect in the signal ratio in the repeat runs, not every such curve was filed as active; the % refers to the signal ratio)
Chain of Bile acid receptor (Homo sapiens) (Q96RI1 whole entry, looked up): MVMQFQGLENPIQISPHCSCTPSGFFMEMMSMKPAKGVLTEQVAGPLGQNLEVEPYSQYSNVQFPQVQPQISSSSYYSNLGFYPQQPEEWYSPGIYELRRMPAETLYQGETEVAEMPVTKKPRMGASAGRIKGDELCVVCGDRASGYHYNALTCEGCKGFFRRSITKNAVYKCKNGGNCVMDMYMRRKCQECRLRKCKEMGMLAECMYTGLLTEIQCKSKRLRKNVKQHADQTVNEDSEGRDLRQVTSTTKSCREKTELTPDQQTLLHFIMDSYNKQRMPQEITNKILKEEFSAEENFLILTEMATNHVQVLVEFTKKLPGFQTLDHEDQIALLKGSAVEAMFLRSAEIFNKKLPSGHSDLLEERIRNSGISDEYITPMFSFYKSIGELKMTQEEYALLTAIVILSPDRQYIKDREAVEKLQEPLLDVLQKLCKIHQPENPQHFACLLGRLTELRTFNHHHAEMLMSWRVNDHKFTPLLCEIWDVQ
Method in brief: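 Beta-lactamase reporter under UAS control in GeneBLAzer FXR HEK 293T cells (5000/well) measured with LiveBLAzer FRET substrate after 2 h at room temperature. Compound exposure lasted 16 h at 37C.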

[18] = molecular target: Vitamin D3 receptor (Homo sapiens) (UniProt P11473); test: qHTS assay to identify small molecule agonists of the vitamin D receptor (VDR) signaling pathway (AID 743222; calls by dose curve)
Chain of Vitamin D3 receptor (Homo sapiens) (P11473 whole entry, looked up): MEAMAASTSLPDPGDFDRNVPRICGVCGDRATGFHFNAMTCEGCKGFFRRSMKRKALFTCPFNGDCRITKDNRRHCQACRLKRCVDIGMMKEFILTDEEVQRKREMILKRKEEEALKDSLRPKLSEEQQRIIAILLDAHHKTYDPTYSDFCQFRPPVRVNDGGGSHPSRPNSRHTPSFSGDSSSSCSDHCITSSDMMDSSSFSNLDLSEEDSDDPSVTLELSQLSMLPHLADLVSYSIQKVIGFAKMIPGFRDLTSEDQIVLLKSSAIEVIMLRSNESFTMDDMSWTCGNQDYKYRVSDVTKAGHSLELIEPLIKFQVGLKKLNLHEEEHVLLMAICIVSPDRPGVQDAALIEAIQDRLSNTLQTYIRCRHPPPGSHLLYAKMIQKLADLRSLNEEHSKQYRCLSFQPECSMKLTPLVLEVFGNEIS
Method in brief: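 Quantitative HTS agonist-mode screen: compounds in DMSO were pin-transferred onto VDR-bla cells and incubated 16 h at 37C, 5% CO2. Reporter activity was detected with LiveBLAzer B/G FRET substrate after 2 h at room temperature.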

[19] = molecular target: Vitamin D3 receptor (Homo sapiens) (UniProt P11473); test: qHTS assay to identify small molecule antagonists of the vitamin D receptor (VDR) signaling pathway (AID 743223; active means well fitted inhibition curve with a large enough effect in the signal ratio in the repeat runs, not every such curve was filed as active; the % refers to the signal ratio)
Method in brief: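 Quantitative HTS in VDR-bla reporter cells stimulated with 1alpha,25-dihydroxyvitamin D3, 3 nM final. Compound exposure 16 h, 37C, 5% CO2. Read-out: beta-lactamase FRET substrate fluorescence, 2 h RT.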

[20] = molecular target: Bile acid receptor (Homo sapiens) (UniProt Q96RI1); test: qHTS assay to identify small molecule antagonists of the farnesoid-X-receptor (FXR) signaling pathway (AID 743217; active means well fitted inhibition curve with a large enough effect in the signal ratio in the repeat runs, not every such curve was filed as active; the % refers to the signal ratio)
Method in brief: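 Antagonist mode against 50 uM (final) chenodeoxycholic acid stimulation in FXR-bla HEK 293T cells, 16 h at 37 °C. Inhibition detected as reduced beta-lactamase activity via LiveBLAzer B/G FRET fluorescence after 2 h at room temperature.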

Measured: Potency

C=C(C)C1CC=C(C)C(O)C1 (configuration not stated)
not listed: [16] | [17] | [18] | [19] | [20]
inactive: all other assays above

CN1[C@@H]2CC[C@H]1CC(NC(=O)n1c(=O)[nH]c3ccccc31)C2 (some centres not stated)
not listed: [4] | [20]
inactive: all other assays above

Cc1c(F)cc2c(=O)c(C(=O)O)cn3c2c1CCC3C (configuration not stated)
not listed: [4] | [17] | [20]
inactive: all other assays above

COCc1ccc(COC)cc1
not listed: [2] | [16] | [18]
inactive: all other assays above

O=S(=O)(O)c1ccccc1O
not listed: [2] | [6] | [17] | [18] | [19] | [20]
inactive: all other assays above

Nc1nc(F)nc2c1ncn2[C@@H]1O[C@H](CO)[C@@H](O)[C@@H]1O
not listed: [4] | [17] | [18] | [19] | [20]
inactive: all other assays above

COc1ccc(N=[N+]([O-])c2ccc(OC)cc2)cc1
not listed: [4] | [16] | [17] | [20]
inactive: all other assays above

CCCC(C)CO (configuration not stated)
not listed: [4] | [6] | [18] | [19]
inactive: all other assays above

CC(C)(O)C(=O)c1ccc(OCCO)cc1
not listed: [4] | [6] | [16] | [17] | [18] | [19] | [20]
inactive: all other assays above

CCC(=O)/C=C/c1ccc(OC)cc1
not listed: [4] | [5] | [6]
inactive: all other assays above

Cc1c(C)n(CCN(C)C)c2ccc(C(=O)OCCN(C)C)cc12
not listed: [3] | [6] | [17]
inactive: all other assays above

CCCCCCCCCCCCCCCCCC(=O)OCCCCCCCCCCCCCC(C)C
not listed: [4] | [17] | [20]
inactive: all other assays above

CCCOCC(C)OCC(C)O (configuration not stated)
not listed: [2] | [4]
inactive: all other assays above

COc1cc(C)cc(O)c1
not listed: [6] | [16] | [17] | [18] | [19] | [20]
inactive: all other assays above

Nc1ncnc2c1ncn2Cc1c(F)cccc1Cl
not listed: [3] | [4] | [17] | [18] | [20]
inactive: all other assays above

Nc1nc2c(ncn2CCC(CO)CO)c(=O)[nH]1
not listed: [4] | [7] | [19]
inactive: all other assays above

CCCC=O
not listed: [3] | [17] | [19] | [20]
inactive: all other assays above
